Data reported in PubChem BioAssay (NCATS).
Records with an inconclusive call do not appear. Calls of active or inactive are those of the source. Calls follow the shape of the dose curve; as a rule, active = well fitted cell-killing curve with a large enough effect; inconclusive = small, poorly fitted or top-dose-only effect, or effect the other way; inactive = flat fitted curve, though single readings scatter. Non-standard residues stand in square brackets, D forms with d. Residues, ends and D or L forms follow the SMILES beside them. *: point of attachment. Sta = CC(C)C[C@H](N)[C@@H](O)CC(=O)O; Isovaleryl = CC(C)CC(=O)*

The compounds below were run on Hek293T (assay: Primary qHTS to identify gynecologic anti-cancer compounds using libraries of approved drugs and bioactive compounds (AID 1345084; also: nearly all actives have a fitted effect of over 55% in size)). Settings: Gynecologic cancer cell panel viability, ATPlite luminescence, 48 h, control line for the selectivity index; series mostly up to 57.5 µM; activity change, negative = cytotoxicity: at the top concentration.
In short: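 Cell viability after 48 h drug treatment, ATPlite luminescence readout; five doses.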
% is scaled to controls: 0 for no effect and ±100 for the full control effect.

| SMILES | activity change, negative = cytotoxicity | Potency |
| --- | --- | --- |
| CC1(C)CCC(C)(C)c2cc(NC(=O)c3ccc(C(=O)O)cc3)ccc21 | -0.587% (inactive) | – |
| O=C(c1ccccc1)c1ccc2n1CCC2C(=O)O (centres undefined) | 8.49% (inactive) | – |
| O=C(O)CCNC(=O)c1ccc(N=Nc2ccc(O)c(C(=O)O)c2)cc1 | 4.19% (inactive) | – |
| CN(C)c1ccc(O)c2c1C[C@H]1C[C@H]3[C@H](N(C)C)C(=O)C(C(N)=O)=C(O)[C@@]3(O)C(=O)C1=C2O | 0.299% (inactive) | – |
| CNC[C@H](O)c1ccc(O)c(O)c1 | 19% [at 25.3 µM] (inactive) | – |
| COc1cc2nc(N3CCN(C(=O)C4CCCO4)CC3)nc(N)c2cc1OC (centres undefined) | -2.52% (inactive) | – |
| CCC[C@@H]1C[C@@H](C(=O)N[C@@H]([C@H]2O[C@H](SC)[C@H](O)[C@@H](O)[C@H]2O)[C@@H](C)O)N(C)C1 | 6.81% (inactive) | – |
| CCC1=C(C)CN(C(=O)NCCc2ccc(S(=O)(=O)NC(=O)NC3CCC(C)CC3)cc2)C1=O (centres undefined) | – | inactive |
| Nc1ncn([C@H]2C[C@H](O)[C@@H](CO)O2)c(=O)n1 | -23.6% (inactive) | – |
| CCCc1cc(=O)[nH]c(=S)[nH]1 | 2.97% (inactive) | – |
| CC(C)CC(=O)N[C@H](C(=O)N[C@H](C(=O)N[C@@H](CC(C)C)[C@@H](O)CC(=O)N[C@@H](C)C(=O)N[C@@H](CC(C)C)[C@@H](O)CC(=O)O)C(C)C)C(C)C (Isovaleryl-VV[Sta]A[Sta]-OH) | -0.285% (inactive) | – |
| COCCCN1CCC(NC(=O)c2cc(Cl)c(N)c3c2OCC3)CC1 | -22.7% (inactive) | – |
| CC1=C(C(=O)O)N2C(=O)[C@@H](NC(=O)[C@H](N)C3=CCC=CC3)[C@H]2SC1 | 23.5% (inactive) | – |
| CC(=O)NC[C@H]1CN(c2ccc(N3CCOCC3)c(F)c2)C(=O)O1 | -0.141% (inactive) | – |
